Compounds with a hit are over-represented: about 1.4% of the library has one in this group of screens.
LmPK inhibitor = blocks Leishmania mexicana pyruvate kinase activity; Q27686; purified LmPK, Kinase-Glo ATP luminescence, 1 h; Potency, µM (series often up to 57.5 µM), without a hit: top-dose activity change, negative = inhibition, most hits filed as inhibitors; 0.37% of 290,000 active
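Purified LmPK (0.1 nM) converted ADP (0.1 mM) to ATP with PEP (0.5 mM) in imidazole buffer pH 7.2 with KCl and MgCl2, 1 h at room temperature. ATP was read by Kinase-Glo luminescence; data normalized to uninhibited and no-enzyme controls.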
AmpC inh detg = blocks E. coli AmpC beta-lactamase in detergent assay. P00811. Potency, µM (top dose mostly 114 µM), for inactives: top-dose activity change, negative = inhibition, most hits filed as inhibitors. AmpC hydrolysis of nitrocefin, absorbance 480 nm, 0.01% Triton. 0.041% of 370,000 active;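 also: 0% = no-compound wells and -100% = no-enzyme wells; nearly all actives have a fitted effect of over 25% in size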
Target sequence (P00811 whole entry, looked up): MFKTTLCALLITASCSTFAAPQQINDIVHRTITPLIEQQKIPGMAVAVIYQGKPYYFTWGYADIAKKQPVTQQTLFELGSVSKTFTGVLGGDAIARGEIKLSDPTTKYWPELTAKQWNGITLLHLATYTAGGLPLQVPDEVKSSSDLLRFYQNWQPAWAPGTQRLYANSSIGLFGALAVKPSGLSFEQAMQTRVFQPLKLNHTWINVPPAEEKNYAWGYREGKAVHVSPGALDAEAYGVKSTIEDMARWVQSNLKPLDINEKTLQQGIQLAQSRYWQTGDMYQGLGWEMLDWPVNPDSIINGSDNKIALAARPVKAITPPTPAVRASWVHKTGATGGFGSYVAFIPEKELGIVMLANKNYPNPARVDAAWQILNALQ
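20 mM phosphate pH 7.0 + 0.01% (detergent screen) or 0.0001% Triton X-100; 5.3 nM AmpC reagent; cpd preinc 15 min RT; nitrocefin (800 uM stock) to start; A480 q20 s × 4 min; Activity was normalised to no-enzyme and no-compound control wells.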
FBPA Giardia inh = Giardia lamblia aldolase inhibition | A8B2U2 | purified Giardia FBPA | Potency, µM (series often up to 59.6 µM), for the others: at the highest dose activity, negative = inhibition, usual class: inhibitors | 0.71% of 290,000 active | AID 2451; also: nearly all actives have a fitted effect of over 55% in size
Target sequence (A8B2U2 whole entry, looked up): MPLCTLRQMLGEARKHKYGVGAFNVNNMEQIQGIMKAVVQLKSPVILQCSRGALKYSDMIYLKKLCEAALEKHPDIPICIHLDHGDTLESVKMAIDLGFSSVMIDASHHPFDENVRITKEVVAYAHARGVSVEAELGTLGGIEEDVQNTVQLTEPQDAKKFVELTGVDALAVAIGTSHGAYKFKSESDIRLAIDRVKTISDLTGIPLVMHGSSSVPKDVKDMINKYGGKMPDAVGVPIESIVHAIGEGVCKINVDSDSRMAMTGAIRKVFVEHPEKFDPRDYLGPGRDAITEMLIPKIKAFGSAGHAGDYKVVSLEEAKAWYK
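Giardia FBPA (40 nM reagent) was preincubated 10 min at RT with compound (up to 57.5 uM final), then substrate plus GAPDH/TPI/NAD/arsenate coupling system with diaphorase/resazurin was added; resorufin fluorescence (525/598 nm) was read after 20 min.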
AmpC no deterg = blocks E. coli AmpC beta-lactamase in detergent-free assay. AID 485341. 0.52% of 330,000 active. AmpC nitrocefin hydrolysis, absorbance 480 nm, 0.0001% Triton. P00811. Potency, µM (titrated, usually from 57.1 µM), without a hit: at the highest dose activity change, negative = inhibition, usual class: inhibitors;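 also: plate controls were no compound for no effect and no enzyme for full effect; nearly all actives have a fitted effect of over 20% in size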
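20 mM phosphate pH 7.0 + 0.01% (detergent screen) or 0.0001% Triton X-100; 5.3 nM AmpC reagent; cpd preinc 15 min RT; nitrocefin (800 uM stock) to start; A480 q20 s × 4 min; Activity was normalised to no-enzyme and no-compound control wells.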
Tb PYK inh = blocks Trypanosoma brucei pyruvate kinase; AID 624173; TbPYK enzyme, Kinase-Glo Plus ATP luminescence, 45 min; Q57TT1; Potency, µM (doses to about 76.8 µM), for inactives: top-dose activity, negative = inhibition, usual class: inhibitors; 0.12% of 410,000 active; also: nearly all actives have a fitted effect of over 50% in size
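Luminescence from Kinase-Glo Plus, added after a 45-minute room-temperature reaction, served as the end-point read-out. The enzyme and substrate were preincubated with compound before ADP (130 uM final) initiated turnover. Concentration-effect curves came from normalized qHTS data.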
RE007 growth inh = less growth of the S. pombe RE007 Vpr strain; S. pombe RE007 Vpr strain, BacTiter-Glo ATP luminescence, 24 h; Potency, µM (titrated, usually from 92.2 µM), inactives show top-dose activity change, negative = less growth, usual class: inhibitors; 0.21% of 360,000 active; active = well fitted falling curve with a large enough effect; inconclusive = small, poorly fitted or top-dose-only effect; inactive = no such curve, though single readings can be large or run the other way; also: nearly all actives have a fitted effect of over 50% in size
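Fission yeast strain RE007, carrying one chromosomally integrated HIV-1 vpr copy, was seeded at OD 0.01 in PMG+AL medium with 23 nL pinned compound. After 24 h at 30 °C and 99% humidity, viability was read by BacTiter-Glo luminescence.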
* = called active by the depositor; ? = inconclusive; . = not tested or not shown. Unless noted, calls follow the shape of the dose curve; as a rule, active = well fitted curve in the direction sought with a large enough effect; inconclusive = small, poorly fitted or top-dose-only effect, or another doubt; inactive = no such curve, though single readings can be large; an effect the other way counts as inactive or inconclusive. Unless noted, % is scaled to controls: 0 for no effect and ±100 for the full control effect; potency is read from the fitted curve at half-maximal effect.

SMILES	LmPK inhibitor	AmpC inh detg	FBPA Giardia inh	AmpC no deterg	Tb PYK inh	RE007 growth inh
CCCN(CC1CC1)S(=O)(=O)c1ccc(S(N)(=O)=O)cc1	-0.3%	?	4.2%	0.501µM*	-9.3%	3.8%
COc1ccc(Cc2nc(-c3ccc(-n4cccc4)cc3)no2)cc1	-0.2%	-9.2%	3.5%	-19.6%	2.5%	-4.9%
CCc1ccc(Cn2c(CNS(=O)(=O)c3ccc(Cl)s3)nc3cccnc32)cc1	.	1.1%	.	.	-3.1%	.
Cc1cc(N=Nc2c(O)c3ccccc3[nH]c2=O)ccc1N=Nc1ccc(C(=O)N(C)C)cc1	2.4%	-0.9%	-4.6%	-10.2%	-6.3%	.
CC(=NNc1nc2ccccc2s1)c1ncccn1	.	.	.	.	2.3%	?
CC(C)=O	.	.	.	.	6.8%	.
COC(=O)c1ccc(NC(=S)Nc2ccc3ccccc3c2)cc1	-4.7%	-1.0%	-2.6%	0.251µM*	-10.0%	-17.9%
Cc1cc(C)n(CC(C)O)c(=O)c1C#N (stereo not drawn)	-1.5%	0.4%	0.0%	0.316µM*	4.2%	-3.5%
O=C(c1cccs1)N1N=C(c2ccccc2)CC1c1ccccc1O (stereo not drawn)	-5.5%	8.5%	-0.4%	15.8µM*	-6.3%	1.6%
CCc1sc(C(C2C(=O)CC(C)(C)CC2=O)C2C(=O)CC(C)(C)CC2=O)cc1[N+](=O)[O-]	-1.4%	-3.0%	13.6%	-30.3%	25.1µM*	-0.4%
O=S(=O)(Nc1cccc(-c2nc3cccnc3s2)c1)c1ccc2c(c1)OCCO2	-3.2%	?	13.2%	3.16µM*	2.8%	-0.7%
O=C1NC(=O)N(Cc2ccc(F)cc2)C(=O)/C1=C\c1ccc([N+](=O)[O-])s1	-5.8%	-6.0%	-29.5%	11.2µM*	?	?
CCOC(=O)Cc1csc(NC(=O)c2c(C)noc2C)n1	.	.	.	.	-1.1%	11.0%
O=C1NC(=O)N(CCc2ccc(F)cc2)C(=O)/C1=C/c1ccco1	14.6%	?	-1.1%	17.8µM*	?	22.6%
COc1ccc2c(c1)c1c(c(=O)n(-c3ccc(C)cc3)c(=O)n1CC(=O)Nc1cc(C)ccc1C)n2C	.	-1.9%	.	.	-1.1%	.
Cc1ccc(C=C2C(=O)c3ccccc3C2=O)o1	4.47µM*	-5.3%	4.0%	-23.7%	?	-3.0%
COc1ccc(OC)c2[nH]c(=O)c(CCNC(=O)C(C)C)cc12	1.2%	?	-29.8%	10µM*	-0.5%	2.8%
Cn1c(=O)c(Cc2ccccc2)c(O)c2ccccc21	8.1%	1.1%	-9.7%	-4.4%	-3.4%	-4.3%
CC1=C(c2ccc(C)cc2)S(=O)(=O)N(Cc2ccc(C(=O)NCc3cccc(C)c3)cc2)C1=O	.	21.8%	.	.	2.1%	.
C=C(C)Cn1c(C)cc(C)c(S(=O)(=O)c2ccc(C)cc2)c1=O	0.7%	5.1%	-13.0%	-3.3%	0.2%	6.8%
CCCn1nc2cc(C(=O)NC3CCc4ccccc43)ccc2c1OCC (stereo not drawn)	-7.6%	-1.1%	-1.8%	0.282µM*	-8.8%	6.4%
CCOC(=O)c1c(C)[nH]c2cc(Br)c(O)cc12	2.9%	?	-14.1%	-36.7%	0.5%	4.3%
COc1ccc(OCc2ccc(-c3nc(C#N)c(NC(C)c4ccccc4)o3)o2)cc1 (stereo not drawn)	.	30.8%	.	.	2.5%	.
Cc1cccc(C(=O)Oc2ccc(/C=N/NC(=O)c3ccc(O)cc3)cc2)c1	8.4%	-2.2%	1.0%	14.1µM*	6.8%	34.2%
c1ccc2c(c1)-c1cccc3cccc-2c13	.	-3.0%	.	-10.6%	1.4%	-3.7%
SMILES	LmPK inhibitor	AmpC inh detg	FBPA Giardia inh	AmpC no deterg	Tb PYK inh	RE007 growth inh
CCOc1ccc(-c2csc(-c3c(N)c(C(=O)c4ccc5c(c4)OCO5)n4ccccc34)n2)cc1	.	22.0%	.	.	0.5%	.
Cc1ccc(C)c(CN2C(=O)c3ccccc3S(=O)(=O)c3ccc(C(=O)N(C)C4CCCCC4)cc32)c1	.	-8.3%	.	.	0.3%	.
COc1ccc(C(=O)NNC(=O)c2ccccn2)cc1	1.26µM*	-3.7%	-6.7%	8.6%	?	10µM*
O=C(Nc1ccc(Cl)cc1)Nc1ccc(Cl)c(C(F)(F)F)c1	.	.	.	.	-5.1%	.
NS(=O)(=O)c1ccc(CCNC(=O)c2cccc3ccccc23)cc1	-5.3%	1.2%	0.6%	-9.5%	2.0%	6.2%
NS(=O)(=O)c1cccc(NC(=O)COC(=O)C2CCCCC2)c1	1.4%	-6.8%	7.3%	-22.8%	-4.7%	0.5%
S=c1[nH]nc(Cc2cccc3ccccc23)n1-c1ccccc1	14.1µM*	-1.6%	-15.6%	-26.6%	5.01µM*	10.7%
O=C(C1CCN(C2CC(=O)N(c3ccc(Cl)cc3)C2=O)CC1)N1CCOCC1 (stereo not drawn)	-2.5%	-15.5%	-0.2%	-12.3%	-8.8%	12.6µM*
O=C1CC(c2cccc(O)c2)c2cc3c(cc2N1)OCO3 (stereo not drawn)	.	-1.0%	.	.	1.4%	.
CCOc1ccccc1NC1(c2ccccc2)C(=O)c2ccccc2C1=O	.	-0.1%	.	.	-5.0%	.
CN(C)C(=O)c1ccc(N=Nc2c(O)c3ccccc3[nH]c2=O)cc1	.	.	.	.	-29.2%	17.8µM*
O=C(Nc1ccc2nc(-c3ccccc3)[nH]c2c1)c1ccco1	-6.4%	2.8%	-5.2%	-23.9%	-2.7%	-1.0%
COc1cc(OC)cc(C(=O)O/N=C(\N)c2ccccn2)c1	-6.5%	-1.2%	0.9%	0.7%	0.6%	?
Cc1ccc(N2C(=O)C3C4C=CC(CNC(=S)Nc5cccc(Cl)c5)(O4)C3C2=O)cc1 (stereo not drawn)	1.9%	-5.3%	2.0%	?	-4.2%	10µM*
CCN(CC)c1ccc(/C=C2\CCC(/C=C(/C#N)C(=O)Nc3ccccc3F)=C2N2CCOCC2)cc1	.	.	.	.	-10.5%	-9.6%
O=C(c1cc([N+](=O)[O-])ccc1N1CCOCC1)N1CCN(c2ccccc2)CC1	0.6%	6.3%	.	95.5%	.	.
O=c1c(Br)ccc(Br)cc1Br	.	.	.	.	-15.5%	2.24µM*
C[N+]1(CCF)[C@@H]2CC[C@@H]1CC(OC(=O)C(O)(c1ccccc1)c1ccccc1)C2 (stereo partly drawn)	.	.	.	.	-4.9%	.
CCOc1cccc(-c2cc(C(=O)Nc3ccon3)c3ccccc3n2)c1	0.5%	-1.5%	-7.8%	17.8µM*	-4.7%	-5.1%
Cc1ccc(C(=O)N2CCc3ccccc32)o1	14.1µM*	-5.0%	-1.3%	-21.0%	-29.5%	?
CCOc1ccccc1-c1noc(CSc2nnc(-c3ccccc3)n2-c2ccc(OC)cc2)n1	.	-2.5%	.	.	-3.6%	.
Brc1ccc(Oc2ccc(Br)cc2Br)c(Br)c1	.	-9.0%	.	-28.1%	1.7%	-0.2%
CCCCc1cc(=O)oc2cc(C)c(CN3CCCC3)c(O)c12	0.1%	-14.4%	-20.3%	15.8µM*	-11.5%	18.8%

Screens as filed in PubChem BioAssay.
